TRHR enhancer: TRH receptor (human) allosteric enhancement; AID 493056; enhancement, % at 2 µM; hit rate 0.66% among 360,000; P34981; TRHR cells, fluo-8 calcium fluorescence, EC20 TRH enhancement; in the data active means enhancement above about 30%
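Enhancer read-out: after compound pinning and an initial kinetic agonist-mode read, an EC20 of TRH (10 nM final) was injected and fluo-8 calcium signal (Ex 480/Em 530) followed at 1 s/cycle for 100 cycles in TRHR-expressing cells.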
D1 PAM: enhances dopamine response at the human D1 receptor; P21728; HEK293 TREx D1 cells, calcium flux, dopamine EC20 potentiation; potentiation, % at 10 µM; hit rate 0.036% among 360,000; in the data active means potentiation above about 30%
Target sequence (P21728 whole entry, looked up): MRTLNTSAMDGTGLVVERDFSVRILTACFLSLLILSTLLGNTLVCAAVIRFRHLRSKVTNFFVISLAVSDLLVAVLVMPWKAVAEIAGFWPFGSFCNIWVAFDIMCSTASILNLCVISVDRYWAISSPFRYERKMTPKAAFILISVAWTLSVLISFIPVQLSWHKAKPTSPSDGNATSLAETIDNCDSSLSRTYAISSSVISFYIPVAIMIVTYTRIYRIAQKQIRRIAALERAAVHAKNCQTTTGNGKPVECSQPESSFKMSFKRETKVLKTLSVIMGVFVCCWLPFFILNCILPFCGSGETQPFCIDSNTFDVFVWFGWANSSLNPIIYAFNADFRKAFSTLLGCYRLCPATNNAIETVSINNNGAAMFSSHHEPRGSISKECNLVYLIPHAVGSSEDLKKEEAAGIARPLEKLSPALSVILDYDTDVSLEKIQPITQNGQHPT
D1 ag: activates the human D1 dopamine receptor | activation, % at 2 µM | HEK293 T-REx D1 cells, calcium flux, agonist mode | AID 504660 | P21728 | hit rate 1% among 360,000
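Tetracycline-induced HEK293 TREx D1 cells, force-coupled to calcium signalling, were dye-loaded with a no-wash calcium kit. Compound was pin-added after a 10 s baseline. Fluorescence was read kinetically at 1 cycle/s for 180 s, with calcium rises flagged as agonism.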
TRHR ag: activates the human TRH receptor; TRHR cells, calcium flux fluo-8, FDSS agonist mode; activation, % at 2 µM; hit rate 0.18% among 360,000
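TRHR-expressing cells loaded with fluo-8 calcium dye; 23 nL library compound pin-transferred, kinetic FDSS fluorescence (Ex 480/Em 530) recorded about 180 s for agonist-induced calcium release, before a 10 nM TRH EC20 addition for potentiator mode.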
D1 antag: human D1 dopamine receptor antagonism; P21728; HEK293 TREx D1 cells, calcium flux, dopamine EC80; stronger effect = lower value; activity change, negative = inhibition, % at 10 µM; hit rate 3.2% among 360,000; AID 504652; in the data active means activity change below about -30%
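Compound effects on dopamine-evoked calcium signalling were measured in tetracycline-induced HEK293 Trex D1 cells. Dopamine at EC80 followed a 180 s compound pre-read, and fluorescence was tracked kinetically for 180 s more.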
Large screens that a line does not name were inactive; ! = not active in a repeat. Only some compounds are listed: those with a hit (about 4.7% of all), similar ones and a draw of the others. Unless noted, no stated cut-off is given here; in the data, active means activation above about 30%; inactive means the rest.

Cc1c(C(=O)NCCc2ccc(Cl)cc2)sc2nc3n(c(=O)c12)CCCC3	D1 ag 99
COc1ccc(NC(=O)c2cccc(S(=O)(=O)N3CCc4ccccc43)c2)cn1	D1 antag -31
O=C(CSc1nc(C2CCCCC2)nc2ccccc12)NCc1ccc2c(c1)OCO2	D1 antag -46
Cc1oc(-c2cccc(Cl)c2)nc1CS(=O)(=O)CC(=O)NCCN1CCOCC1	D1 antag -33
COc1cccc(Cn2cc(N)cn2)c1	TRHR enhancer 32.3
Cc1nn(Cc2ccc(Cl)cc2)c(C)c1NC(=O)CSc1nc2c(c(C(F)(F)F)n1)CCc1ccccc1-2	none
CC(C)Oc1cccc(C2CC(=O)Nc3cc4c(cc32)OCO4)c1 (stereo not given)	D1 ag 67.9, D1 antag -32.3
O=C(Cc1ccc(F)cc1)Nc1nc(-c2ccc(F)cc2)cs1	none
CN(Cc1ccccc1)C(=O)c1ccc(NC(=O)Cc2cccc(NC(=O)C3CCN(C(=O)C4CC4)CC3)c2)cc1	D1 ag 252
Cc1ccc2[nH]c3c(c2c1)CN(C(=O)CN1CCSCC1)CC3	none
CCn1c(=O)cc(SCC(=O)NCCCN2CCC(C)CC2)c2ccccc21	none
CCCC(=O)Nc1cccc(NC(=O)c2ccc(C)c([N+](=O)[O-])c2)c1	D1 antag -34
CN1CCN(C(=O)/C=C/c2ccc(C#N)cc2)CC1	none
COC(=O)c1ccc(Cn2nnc3sc4c(c3c2=O)CCCC4)cc1	none
Cc1ccc(NC(=O)CN2CCN(C3CCCCC3)C(=O)C2=O)cc1	none
CCOc1ccc(NC(=O)N2CCC(N3CCCCC3)CC2)cc1	none
Cn1cc(C2=C(c3ccc(Cl)cc3Cl)C(=O)NC2=O)c2ccccc21	D1 ag 145, TRHR ag 48
C1CCN(c2nc3nonc3nc2N2CCCCC2)CC1	none
COc1ccc(C(=O)NCc2nnc(SCC(=O)c3ccc(F)cc3)n2C)cc1OC	none
O=C(Nc1ccc(F)cc1F)c1cc2nc3c(c(C(F)(F)F)n2n1)CCCC3	D1 antag -33
Cc1ccc(S(=O)(=O)NCCc2nnc3ccc(SCC(=O)Nc4ccc(OC(F)(F)F)cc4)nn23)cc1	none
O=C(Oc1cc(-c2ccccc2)no1)c1ccc(F)cc1	D1 antag -46.6
CCOC(=O)c1ccc(N2CCN(c3ccc(F)cc3)CC2)c(NC(=O)Nc2ccc(CC)cc2)c1	none
Cc1nn(-c2ccc(C(=O)O)cc2)c2c1C(=O)CC(C)(C)C2	none
COc1cccc(-n2c(SCC(=O)NCC3CCCO3)nc3c(c2=O)SCC3)c1 (stereo not given)	none
O=c1c2ccccc2c(-c2ccccc2)nn1-c1cc(Cl)ccc1[N+](=O)[O-]	none
Cc1c(NC(=O)C(C)OC(=O)CCOc2ccccc2)c(=O)n(-c2ccccc2)n1C (stereo not given)	none
CC(=O)c1cn(C)c(=O)[nH]c1=O	none
c1cc(C2CCN(Cc3nc(-c4ccc5c(c4)OCO5)no3)CC2)ccn1	TRHR enhancer 35
c1ccc(CSc2snnc2-c2ccccc2)cc1	none
CN1CCN(c2ccc(NC(=O)CSc3nnnn3-c3ccccc3Cl)cc2)CC1	D1 antag -83
Cc1ccc(OC(=O)c2cccc(S(=O)(=O)N3CCN(C)CC3)c2)c(Br)c1	D1 antag -32
COc1ccc(NC(=O)CSc2c(C)n[nH]c2C)cc1	none
COc1ccc(N(C)S(=O)(=O)c2cccc(C(=O)NC3=NCCS3)c2)cc1	D1 antag -39
Cc1cc(C)cc(NC(=O)Cn2c(=O)n(-c3cc(C)cc(C)c3)c(=O)c3oc4ccccc4c32)c1	none
O=C1/C(=C/c2cccs2)Sc2ccccc21	D1 antag -93
CC1CCCN(CC(O)COCC2COc3ccccc3O2)C1 (stereo not given)	none
COc1ccc(OC)c(NC(=O)c2cccc(N3C(=O)C4C5CCC(C5)C4C3=O)c2)c1 (stereo not given)	none
CNC(=O)C(C)c1ncc(C(F)(F)F)cc1Cl (stereo not given)	none
CCCCn1c(NCc2ccccc2O)nc2ccccc21	none
C=C(C)Cn1c(NCCOC)nc2c1c(=O)[nH]c(=O)n2C	D1 antag -39.6
CN1CCN(C(=O)c2ccc(-c3ccccc3)cc2)CC1	none
O=C(Oc1cc(-c2ccccc2)no1)c1cccc(C(F)(F)F)c1	none
CCN1CCN(c2ccc(NC(=O)Cc3ccccc3)cc2)CC1	D1 antag -62
CCC(=O)c1c[nH]c(C(=O)NCc2cccs2)c1	none
Cc1cccc(C)c1NC(=O)c1ccc2c(c1)nnn2C1CCCC1	none
Cc1ccc(N2C(=O)C(CC(=O)Nc3cccc(F)c3)N(CCc3ccccc3F)C2=O)cc1 (stereo not given)	none
Cc1cccc(OCC(=O)NCCCNC(=O)c2ccncc2)c1	none
CCCCCn1c(=O)c(F)cn(Cc2ccc(OC)c([N+](=O)[O-])c2)c1=O	none
O=[N+]([O-])c1c(Nc2ccc(O)cc2)cc(Cl)c2nonc12	D1 antag -42
Cc1ccc(-n2[nH]c(C)c(/C=N/NC(=O)c3ccc([N+](=O)[O-])cc3)c2=O)c(C)c1	TRHR enhancer 50.2
Cc1ccc(-c2[nH]ncc2CNCCc2cnn(-c3ccccc3)c2)cc1C	D1 ag 34
Cc1ccc(CNC(=O)CCS(=O)(=O)c2cc3c(cc2C)NC(=O)CO3)cc1	D1 antag -31.8!
Cc1ccc2c(n1)sc1c(-c3ccc(Br)cc3)c(C#N)c(N)nc12	D1 antag -31
Cc1ccc(S(=O)(=O)CCC(=O)OC(C)C(=O)NC2CCCCC2C)cc1 (stereo not given)	D1 antag -42
COc1ccccc1NC(=O)C(=O)N/N=C(\C)CC(=O)Nc1ccccn1	D1 antag -35
COc1ccc(CCC(=O)NNC(=S)NCc2ccc(F)cc2)cc1	none
CCOC(=O)C1CCCN(C/C=C/c2ccccc2[N+](=O)[O-])C1 (stereo not given)	none
COc1ccc(C)cc1-n1nnnc1SCC(=O)Nc1cc(C)on1	D1 antag -51
CCOc1cccc(C(=O)Nc2ccc(NC(=O)c3cc4ccccc4o3)c(OC)c2)c1	D1 antag -39
CN(C)CCNC(=O)c1ccc(Cn2c(SCc3ccc(F)cc3)nc3cccnc32)cc1	none
CC(=O)N1c2c(cc(Br)cc2S(=O)(=O)NCc2ccccc2Cl)CC1C (stereo not given)	none
CCN(CCCc1ccccc1)CCCc1ccccc1	none
Cc1cn2c(=O)c(S(=O)(=O)NCc3ccccc3Cl)c(C)nc2s1	none
Cc1cc(C)cc(NC(=O)C(C)N2C(=O)c3ccccc3C2=O)c1 (stereo not given)	none
Clc1ccc(OCCOCCN2CCCCC2)c(Br)c1	D1 antag -45.1
CCCC1CCC(C(=O)Nn2cnc3ccccc3c2=O)CC1 (stereo not given)	none
